Results filed as inconclusive are left out. Calls of active or inactive are those of the source. The call rests on the fitted dose curve; in most records, active means well fitted inhibition curve with a large enough effect; inconclusive means small, poorly fitted or top-dose-only effect; inactive means no such curve, though single readings can be large or run the other way.

40 compounds from PubChem BioAssay AID602357 (National Center for Advancing Translational Sciences (NCATS), 2012) can be followed below.

Chain of Luciferin 4-monooxygenase (Photinus pyralis) (P08659 whole entry, looked up): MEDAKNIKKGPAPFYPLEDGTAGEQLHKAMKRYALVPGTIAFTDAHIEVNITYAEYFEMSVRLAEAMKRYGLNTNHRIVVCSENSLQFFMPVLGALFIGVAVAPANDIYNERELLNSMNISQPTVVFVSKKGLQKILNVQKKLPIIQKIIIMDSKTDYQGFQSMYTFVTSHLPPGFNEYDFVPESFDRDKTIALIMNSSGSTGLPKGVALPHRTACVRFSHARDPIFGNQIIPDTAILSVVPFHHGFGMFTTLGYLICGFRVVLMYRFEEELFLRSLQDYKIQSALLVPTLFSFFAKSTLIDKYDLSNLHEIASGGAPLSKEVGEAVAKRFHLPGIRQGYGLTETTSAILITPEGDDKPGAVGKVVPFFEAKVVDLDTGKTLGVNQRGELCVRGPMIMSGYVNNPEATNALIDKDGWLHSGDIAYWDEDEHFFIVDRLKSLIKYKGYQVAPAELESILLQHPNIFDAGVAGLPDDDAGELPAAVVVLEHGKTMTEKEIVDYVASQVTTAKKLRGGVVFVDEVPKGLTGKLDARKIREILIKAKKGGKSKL

The target of this experiment is Luciferin 4-monooxygenase (Photinus pyralis) (UniProt P08659). The experiment in a line: FLuc inhibitory activity for the follow-up compounds in a biochemical assay with Km concentrations of substrate. The settings on record: purified FLuc, Km substrates, luminescence; series mostly up to 57.5 µM. From the text:
NCGC Assay Overview: Firefly (Photinus pyralis) luciferase is one of the most commonly used transcriptional reporters. It is considered one of the more dynamically responsive reporters - that is, responsive to changes in reporter transcription - as it requires no post-translational modifications and is enzymatically active directly after protein synthesis (Wood, 1998). With no endogenous expression in mammalian cells and without the requirement of external excitation, it offers very little background signal, thus generally providing excellent signal to background for most assays. Previous profiling work to determine the prevalence of compounds that affect FLuc enzymatic activity (PubChem AID 411) identified that ~3% of the MLSMR library (then at ~72K) inhibited FLuc. […] Of the compounds identified in this profile that inhibited FLuc, 151 compounds were selected for further analysis, in an effort to better understand their mode of inhibiting FLuc. The assay described here confirms the FLuc inhibitory activity of the 151 compounds.
NCGC Assay Protocol Summary: Reagents: 50mM Tris acetate, pH 7.5; 10mM Mg acetate; 10uM D-luciferin (Sigma #L9504); 10uM ATP; 0.01% Tween-20; 0.05% BSA; 10nM P. pyralis luciferase (Sigma #L9506) Control compounds used were two known firefly luciferase inhibitors (3-(5-(3-chlorophenyl)-1,2,4-oxadiazol-3-yl)benzoic acid and 5-(2-fluorophenyl)-3-phenyl-1,2,4-oxadiazole), and DMSO. Three microliters containing firefly luciferase substrates in buffer (final concentrations: 50mM Tris acetate, pH 7.5, 10mM Mg acetate, 0.01% Tween-20, 0.05% BSA, 10uM D-luciferin, and 10uM ATP) are dispensed into each well of a Greiner white, solid-bottom 1536-well format plate using a flying reagent dispenser (FRD). These assay plates were then treated with 23nL of compound or DMSO using a Kalypsys pin tool, which allows for delivery of a 12-point intraplate titration of each compound to the assay plate (quantitative HTS), with a final compound concentrations ranging from approximately ~60uM to 0.3nM. One microliter of firefly luciferase in 500mM Tris-acetate buffer was then delivered by FRD to each well for a final enzyme concentration of 10nM. Luciferase activity was then measured using a ViewLux CCD imager (PerkinElmer), with an average exposure time of 2-30 seconds (2X binning, medium/high gain).
As to `COc1ccc2nc(NC(=O)c3ccccc3C(=O)O)sc2c1`, the Potency was 18.3 µM (active).

For the compound `COc1cc(OC)cc(C(=O)Nc2ccccc2-c2nc3ccccc3s2)c1`, the Potency result is “inactive”. The same measure for `O=C(Nc1ccccc1C(=O)O)c1cccc(S(=O)(=O)N2CCCC2)c1`: 13 µM (active). For `CCOc1ccc(C(=O)Nc2cccc(C(=O)O)c2)cc1Cl` the value was 0.058 µM (active); for `CCOc1ccc(C(=O)Nc2ccccc2C(=O)O)cc1`, 1.46 µM (active). For `CCOc1ccc2nc(NC(=O)c3ccccc3)sc2c1` the value was 0.326 µM (active); for `Cc1ccc2sc(-c3ccc(NC(=O)c4cc(-n5cnnc5)ccc4Cl)cc3)nc2c1`, 6.51 µM (active). For the compound `O=C(Nc1ccccc1C(=O)O)c1ccc(NC(=O)C2CCCO2)cc1` (stereo not given), the Potency is 16.3 µM (active). For `CC(C)c1ccc(-c2nc3ccccc3s2)cc1` the value was 0.0291 µM (active); for `O=C(Nc1cccc(-c2nc3ccccc3s2)c1)c1cc(-n2cnnc2)ccc1Cl`, 11.6 µM (active). For `CCOc1ccc2nc(NC(=O)c3ccccn3)sc2c1` the value was 0.517 µM (active); for `COc1ccc2nc(NC(=O)c3cnccn3)sc2c1`, 2.91 µM (active). For `COc1ccc(C(=O)Nc2ccccc2C(=O)Nc2ccccc2C(=O)O)cc1` the value was 0.58 µM (active); for `Cc1ccc(C(=O)O/N=C(\N)c2ccccn2)cc1`, 0.0291 µM (active); for `O=C(O)c1cccc(NC(=O)c2ccc(S(=O)(=O)c3ccccc3)cc2)c1`, 5.8 µM (active). Consider `O=C(COC(=O)c1ccccc1[N+](=O)[O-])c1ccc2c(c1)OCO2`, for which the Potency is 0.0058 µM (active). The same measure for `c1ccc2sc(-c3ccc4c(c3)OCO4)nc2c1`: 0.326 µM (active); for `CCOc1ccc2nc(NC(=O)c3cccnc3)sc2c1`: 2.91 µM (active). Turning to `COc1ccc2nc(NC(=O)c3cccs3)sc2c1`, the Potency is 20.6 µM (active). The same measure for `O=C(Cc1ccccc1)Nc1ccc(C(=O)Nc2ccccc2C(=O)O)cc1`: 20.6 µM (active). For `Nc1ccc(-c2nc3ccc(N)cc3s2)cc1` the value was 0.326 µM (active); for `Cc1ccccc1C(=O)Nc1cccc(C(=O)Nc2ccccc2C(=O)O)c1`, 32.6 µM (active); for `CCCC(=O)Nc1nc2ccc(OCC)cc2s1`, 13 µM (active). For `COc1ccc(Br)cc1C(=O)Nc1ccc(C(=O)O)cc1` the value was “inactive”.

For the compound `O=C(Nc1ccccc1C(=O)O)c1cccc(NC(=O)c2ccccc2Br)c1`, the Potency is 32.6 µM (active).

Take `COc1ccc2nc(NC(=O)CCc3ccc(OC)c(OC)c3)sc2c1`: the Potency entry was “inactive”. For the compound `CC(C)Oc1ccc(C(=O)Nc2ccc(-c3nc4ccccc4s3)cc2)cc1`, the Potency entry was “inactive”.

In the case of `CC(=O)Nc1cccc(-c2nc3ccccc3s2)c1C`, the Potency is 23.1 µM (active).

Take `CN(C)c1cccc(C(=O)Nc2ccc(-c3nc4ccccc4s3)cc2)c1`: the Potency was 2.91 µM (active).

As to `Oc1ccc(-c2nc3ccccc3s2)c(O)c1`, the Potency was 6.51 µM (active). Turning to `O=C(O)c1cccc(NC(=O)c2ccc(COc3ccc(Cl)cc3)cc2)c1`, the Potency is 3.66 µM (active). For `O=C(Nc1ccccc1-c1nc2ccccc2s1)c1cccnc1` the value was “inactive”; for `Nc1ccc(-c2nc3cc(N)ccc3s2)cc1`, 0.819 µM (active); for `COc1ccc2nc(NC(=O)c3ccc([N+](=O)[O-])o3)sc2c1`, 3.66 µM (active). As for `COc1ccc(CC(=O)Nc2cccc(C(=O)Nc3ccccc3C(=O)O)c2)cc1OC`, the Potency is 41.1 µM (active). As to `Cc1c(NC(=O)c2cccs2)cccc1-c1nc2ccccc2s1`, the Potency was 4.11 µM (active).

With `Cc1ccc(C(=O)Nc2cccc(C(=O)O)c2)cc1`, the Potency is 0.0326 µM (active). The same measure for `Cc1ccc(NS(=O)(=O)c2ccc(Cl)c(C(=O)Nc3cccc(C(=O)O)c3)c2)cc1`: “inactive”; for `CC(C)c1ccc(C(=O)Nc2ccc(-c3nc4ccccc4s3)c(Cl)c2)cc1`: “inactive”; for `Cc1ccc(C(=O)Nc2ccc(C(=O)O)cc2)cc1S(=O)(=O)NCc1ccccc1`: “inactive”.
